The structures appear in SMILES notation. Records with an inconclusive call do not appear. Calls of active or inactive are those of the source. Unless noted, calls come from the whole dose curve; as a rule, active = well fitted curve in the direction sought with a large enough effect in the repeat runs; inconclusive = weak or mixed curves; inactive = no such curve, though single readings can be large; an effect the other way counts as inactive or inconclusive.

Experiment [1] in a line: qHTS assay to identify small molecule antagonists of the glucocorticoid receptor (GR) signaling pathway - cell viability counter screen (AID 720693). Note: nearly all actives have a fitted effect of over 55% in size. Background: qHTS replaces the single test concentration by a dilution series.
Experiment [2] can be described thus: qHTS assay for identifying genotoxic compounds that show differential cytotoxicity against isogenic chicken DT40 cell lines with known DNA damage response pathways - wild type cell line (AID 743012). Note: nearly all actives have a fitted effect of over 60% in size. Note: potency is the fitted concentration of half-maximal effect. Put shortly:
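First, wild type DT40 cells were plated at 300 per well and equilibrated about 0.5 h at 37 C/5% CO2. Next, compounds in DMSO were added and exposure lasted 40 h. Finally, CellTiter-Glo was added for 30 min at room temperature and luminescence recorded.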

Experiment [3] can be described thus: qHTS assay for identifying genotoxic compounds that show differential cytotoxicity against isogenic chicken DT40 cell lines with known DNA damage response pathways - Rev3 mutant cell line (AID 743014). Note: nearly all actives have a fitted effect of over 55% in size. Note: potency is the fitted concentration of half-maximal effect.
The nature of experiment [4]: qHTS assay for identifying genotoxic compounds that show differential cytotoxicity against isogenic chicken DT40 cell lines with known DNA damage response pathways - Rad54/Ku70 mutant cell line (AID 743015). Note: nearly all actives have a fitted effect of over 60% in size. Note: potency is the fitted concentration of half-maximal effect.
Experiment [5] is described as follows: qHTS assay to identify small molecule antagonists of the androgen receptor (AR) signaling pathway - cell viability counter screen (AID 743033; note: nearly all actives have a fitted effect of over 45% in size).
A short description of experiment [6]: qHTS assay to identify small molecule antagonists of the androgen receptor (AR) signaling pathway using the MDA cell line - cell viability counter screen (AID 743041; note: nearly all actives have a fitted effect of over 45% in size). In short, it runs like this: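 Viability counter screen run alongside the AR antagonist reporter: cells seeded 5 h before compound, R1881 added, 16 h incubation at 37C without CO2, fluorescent CellTiter-Fluor signal quantified.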

Experiment [7] can be described thus: qHTS assay to identify small molecule antagonists of the thyroid receptor (TR) signaling pathway - cell viability counter screen (AID 743064). Note: nearly all actives have a fitted effect of over 50% in size. In short, it runs like this: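 Viability of T3-stimulated (1 nM final) GH3.TRE-Luc cells is measured by CellTiter-Fluor fluorescence after 23.5 h compound exposure at 37 °C plus 30 min reagent incubation.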
A short description of experiment [8]: qHTS assay to identify small molecule antagonists of the thyroid receptor (TR) signaling pathway (AID 743065). Note: nearly all actives have a fitted effect of over 55% in size. Note: potency is the fitted concentration of half-maximal effect. Put shortly:
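GH3.TRE-Luc rat pituitary cells carrying two TR response elements driving luciferase were plated for 4 h, given compound plus 1 nM T3 (final), and incubated 23.5 h at 37 C. ONE-Glo luminescence measured reporter inhibition; CellTiter-Fluor fluorescence tracked cytotoxicity.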

Experiment [9] has as its system thyroid hormone receptor (rat, GH3 cells). The experiment can be described thus: qHTS assay to identify small molecule agonists of the thyroid receptor (TR) signaling pathway (AID 743066; calls by dose curve).
Experiment [10] concerns the target Estrogen receptor (Homo sapiens) (UniProt P03372). The experiment can be described thus: qHTS assay to identify small molecule antagonists of the estrogen receptor alpha (ER-alpha) signaling pathway (AID 743069; active = well fitted curve in the direction sought with a large enough effect in the signal ratio in the repeat runs, not every such curve was filed as active; the % refers to the signal ratio). Put shortly:
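Estradiol-stimulated ER-alpha-UAS-bla HEK293 cells, 18 hr compound exposure at 37C. LiveBLAzer B/G substrate, 2 hr RT, fluorescence read.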

Experiment [11] in a line: qHTS assay to identify small molecule antagonists of the estrogen receptor alpha (ER-alpha) signaling pathway - cell viability counter screen (AID 743074; calls by dose curve;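 note: HEK293 cells carrying ER-alpha-UAS-bla reporter stimulated with 17beta-estradiol; nearly all actives have a fitted effect of over 45% in size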).
In experiment [12] the target is Estrogen receptor (Homo sapiens) (UniProt P03372). The experiment can be described thus: qHTS assay to identify small molecule agonists of the estrogen receptor alpha (ER-alpha) signaling pathway (AID 743075; calls by dose curve;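 note: HEK293 GripTite cells with ER-alpha and UAS-driven beta-lactamase reporter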).
The target is the same in experiment [13]. The experiment can be described thus: qHTS assay to identify small molecule agonists of the estrogen receptor alpha (ER-alpha) signaling pathway using the BG1 cell line (AID 743079). Note: nearly all actives have a fitted effect of over 20% in size. Note: potency is the fitted concentration of half-maximal effect.
A short description of experiment [14]: qHTS assay to identify small molecule antagonists of the estrogen receptor alpha (ER-alpha) signaling pathway using the BG1 cell line (AID 743080; calls by dose curve;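 note: BG1 cells stimulated with 17beta-estradiol alongside compound; series mostly up to about 70 µM; nearly all actives have a fitted effect of over 25% in size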). In short, it runs like this:
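After 5 days in phenol-red-free 10% charcoal-stripped FBS medium, BG1-Luc-4E2 cells were seeded, left 24 h at 37 C, co-treated with compounds and 17beta-estradiol for 21.5 h, then assayed for viability and luciferase.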

Experiment [15] in a line: qHTS assay to identify small molecule antagonists of the estrogen receptor alpha (ER-alpha) signaling pathway using the BG1 cell line - cell viability counter screen (AID 743081).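 Note: compound given together with 17beta-estradiol as the ER stimulus; series mostly up to about 70 µM; nearly all actives have a fitted effect of over 45% in size.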
Experiment [16] has as its target Aromatase (Homo sapiens) (UniProt P11511). The experiment can be described thus: qHTS assay to identify aromatase inhibitors (AID 743083). Note: series mostly up to about 70 µM; nearly all actives have a fitted effect of over 55% in size.
Experiment [17] can be described thus: qHTS assay to identify aromatase inhibitors - cell viability counter screen (AID 743084).
Experiment [18] has as its target Androgen receptor (Homo sapiens) (UniProt P10275). The experiment can be described thus: qHTS assay to identify small molecule antagonists of the androgen receptor (AR) signaling pathway (AID 743035; active = well fitted inhibition curve with a large enough effect in the signal ratio in the repeat runs, not every such curve was filed as active; the % refers to the signal ratio). Put shortly: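 Beta-lactamase FRET read (2 h RT incubation with LiveBLAzer B/G) following 16 h of compound plus R1881 treatment of AR-UAS-bla HEK293 cells, which had been pre-incubated 4 h at 37C.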

For experiment [19] the target is unchanged. The experiment can be described thus: qHTS assay to identify small molecule agonists of the androgen receptor (AR) signaling pathway (AID 743036; active = well fitted activation curve with a large enough effect in the signal ratio in the repeat runs, with a control signal flat, not every such curve was filed as active; the % refers to the signal ratio). In short, it runs like this:
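Screening used 2,000 AR-bla HEK293 cells per well, treated 16 h at 37C with test compounds in DMSO alongside positive and DMSO-only controls; beta-lactamase activity was then read by LiveBLAzer B/G FRET fluorescence after 2 h at room temperature.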

Experiment [20] has the same target. The experiment can be described thus: qHTS assay to identify small molecule agonists of the androgen receptor (AR) signaling pathway using the MDA cell line (AID 743040; note: nearly all actives have a fitted effect of over 20% in size). In short, it runs like this: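 Luminescence from ONE-Glo, read after 30 min at room temperature, reflects MMTV-driven luciferase in MDA-kb2 cells (AR- and GR-responsive). Treatment lasted 16 h at 37C, 0% CO2.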

Sequence of Estrogen receptor (Homo sapiens) (P03372 whole entry, looked up): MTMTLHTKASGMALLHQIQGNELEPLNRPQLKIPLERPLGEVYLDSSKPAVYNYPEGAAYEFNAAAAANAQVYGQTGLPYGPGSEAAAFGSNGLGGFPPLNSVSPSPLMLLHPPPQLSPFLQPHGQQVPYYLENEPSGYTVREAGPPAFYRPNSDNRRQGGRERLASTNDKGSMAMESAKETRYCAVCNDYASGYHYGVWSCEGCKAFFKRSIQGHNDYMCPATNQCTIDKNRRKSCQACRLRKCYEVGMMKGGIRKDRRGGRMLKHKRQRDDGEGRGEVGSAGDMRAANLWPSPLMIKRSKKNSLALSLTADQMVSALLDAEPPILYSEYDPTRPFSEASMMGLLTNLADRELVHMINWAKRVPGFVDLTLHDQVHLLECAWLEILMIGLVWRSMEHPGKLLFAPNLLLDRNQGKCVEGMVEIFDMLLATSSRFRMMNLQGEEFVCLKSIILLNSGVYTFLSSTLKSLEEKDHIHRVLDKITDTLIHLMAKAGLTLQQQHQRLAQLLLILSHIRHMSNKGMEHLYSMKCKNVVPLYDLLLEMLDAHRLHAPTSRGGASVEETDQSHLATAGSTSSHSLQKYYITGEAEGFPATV
Sequence of Androgen receptor (Homo sapiens) (P10275 whole entry, looked up): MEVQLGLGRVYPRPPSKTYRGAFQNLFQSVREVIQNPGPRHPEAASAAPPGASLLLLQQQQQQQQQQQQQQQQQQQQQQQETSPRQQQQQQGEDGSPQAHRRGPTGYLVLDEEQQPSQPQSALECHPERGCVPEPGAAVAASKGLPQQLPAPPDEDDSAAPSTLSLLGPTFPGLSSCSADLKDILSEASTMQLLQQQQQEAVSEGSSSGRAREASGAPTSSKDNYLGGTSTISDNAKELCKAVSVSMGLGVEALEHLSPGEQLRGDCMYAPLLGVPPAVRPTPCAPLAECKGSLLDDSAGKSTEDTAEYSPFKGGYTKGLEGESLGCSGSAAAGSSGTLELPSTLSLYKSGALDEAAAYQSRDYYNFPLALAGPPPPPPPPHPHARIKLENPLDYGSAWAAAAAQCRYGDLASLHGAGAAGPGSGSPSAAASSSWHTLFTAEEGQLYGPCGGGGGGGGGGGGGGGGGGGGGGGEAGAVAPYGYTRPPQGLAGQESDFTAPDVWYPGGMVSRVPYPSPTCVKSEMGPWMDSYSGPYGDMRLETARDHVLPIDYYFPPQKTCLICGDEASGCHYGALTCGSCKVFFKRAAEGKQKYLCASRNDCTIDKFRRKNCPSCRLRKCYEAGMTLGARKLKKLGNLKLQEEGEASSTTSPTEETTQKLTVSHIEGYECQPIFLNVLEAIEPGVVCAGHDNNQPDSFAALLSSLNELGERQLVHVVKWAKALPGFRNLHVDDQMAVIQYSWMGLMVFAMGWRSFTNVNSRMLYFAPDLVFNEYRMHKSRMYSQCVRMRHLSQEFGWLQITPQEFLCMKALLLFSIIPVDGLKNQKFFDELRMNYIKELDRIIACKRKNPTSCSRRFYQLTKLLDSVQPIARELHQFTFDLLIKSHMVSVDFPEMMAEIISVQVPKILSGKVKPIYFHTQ
Sequence of Aromatase (Homo sapiens) (P11511 whole entry, looked up): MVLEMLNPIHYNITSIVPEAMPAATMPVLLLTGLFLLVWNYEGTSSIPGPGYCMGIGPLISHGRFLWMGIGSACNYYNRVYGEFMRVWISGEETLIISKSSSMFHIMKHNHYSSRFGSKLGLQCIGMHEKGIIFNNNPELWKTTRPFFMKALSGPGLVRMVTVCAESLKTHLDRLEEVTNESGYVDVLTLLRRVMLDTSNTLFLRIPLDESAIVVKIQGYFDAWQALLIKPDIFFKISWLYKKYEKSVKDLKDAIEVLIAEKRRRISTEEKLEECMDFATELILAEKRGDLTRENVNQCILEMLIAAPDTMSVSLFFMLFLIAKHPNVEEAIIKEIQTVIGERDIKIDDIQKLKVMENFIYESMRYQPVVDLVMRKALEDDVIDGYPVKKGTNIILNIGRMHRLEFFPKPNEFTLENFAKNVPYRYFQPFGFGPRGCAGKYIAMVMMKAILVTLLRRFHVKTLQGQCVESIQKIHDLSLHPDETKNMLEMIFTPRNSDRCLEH

With `CCCCN(CCC(=O)OCC)C(C)=O`, the result in [1], in [5], in [9], in experiment [15] and in experiment [16] was inactive. The Potency entry in experiment [2], in experiment [3], in [4], in experiment [6], in [7] and in [8] was “inactive” in each case. In addition, the Potency entry in experiment [10], in experiment [11], in [12], in experiment [13], in experiment [14] and in experiment [17] was “inactive” in each case.
Consider `CC(=O)c1cnccn1`, for which the outcome in experiment [1], in experiment [5], in experiment [9], in [15] and in experiment [16] was inactive. Moreover, the Potency result in [2], in [3], in experiment [4], in experiment [6], in experiment [7] and in experiment [8] was “inactive” throughout. In addition, the Potency entry in experiment [10], in [11], in experiment [12], in [13], in experiment [14] and in experiment [17] was “inactive” in each case.
As to `CCOC(=O)COC(=O)c1ccccc1C(=O)OCC`, the molecule was called inactive in experiment [1], in [5], in [9], in experiment [15] and in [16]. Besides, the Potency result in [2], in experiment [3], in experiment [4], in experiment [6], in experiment [7] and in experiment [8] was “inactive” each time. The Potency result in experiment [10], in experiment [11], in experiment [12], in experiment [13], in [14] and in experiment [17] was “inactive” each time.
For the molecule `CCNS(=O)(=O)c1ccc(C)cc1`, the molecule was classed as inactive in experiment [1], in experiment [5], in [9], in experiment [15] and in experiment [16]. For the same molecule, the Potency result in [2], in [3], in [4], in experiment [6], in experiment [7] and in experiment [8] was “inactive” throughout. The Potency result in experiment [10], in [11], in experiment [12], in [13] and in experiment [17] was “inactive” throughout.
As to `CCN(Cc1ccccc1)c1ccccc1`, the molecule was classed as inactive in [1], in experiment [5], in experiment [19], in experiment [15] and in experiment [16]. The Potency entry in experiment [2], in [3], in [4], in experiment [18], in [20] and in experiment [6] was “inactive” each time. In addition, the Potency result in experiment [10], in experiment [11], in experiment [12], in experiment [13], in experiment [14] and in [17] was “inactive” throughout.
With `COC(=O)Nc1ccc(Cl)c(Cl)c1`, the result in experiment [1], in experiment [5], in [19], in experiment [9], in experiment [15] and in [16] was inactive. Also, the Potency result in experiment [2], in experiment [3], in [4], in experiment [20], in experiment [6] and in [11] was “inactive” each time. Further, the Potency result in [17] is “inactive”. Also, the Potency in [8] is 60.8 µM (active).
As to `CCCOC(=O)CC`, the molecule was classed as inactive in experiment [1], in experiment [5], in experiment [19], in experiment [9], in [15] and in experiment [16]. The Potency result in experiment [2], in experiment [3], in experiment [4], in experiment [18], in experiment [20] and in experiment [6] was “inactive” in each case. Moreover, the Potency result in [7], in experiment [8], in experiment [10], in experiment [11], in experiment [12] and in experiment [13] was “inactive” each time. Further, the Potency result in experiment [14] and in experiment [17] was “inactive” throughout.
For `CCCCN1C=CN(C)C1`, the outcome in experiment [1], in experiment [5], in [9], in experiment [15] and in experiment [16] was inactive. For the same molecule, the Potency entry in experiment [2], in experiment [3], in experiment [4], in experiment [6], in experiment [7] and in [8] was “inactive” throughout. Moreover, the Potency entry in experiment [10], in experiment [11], in experiment [12], in experiment [13] and in [17] was “inactive” each time.
`O=C(O)c1cc(C(=O)O)cc(C(=O)O)c1`: the outcome in experiment [1], in [5], in experiment [9], in [15] and in experiment [16] was inactive. The Potency result in experiment [2], in [3], in [4], in experiment [6], in [7] and in experiment [8] was “inactive” in each case. Besides, the Potency entry in [10], in experiment [11], in [12], in experiment [13], in experiment [14] and in [17] was “inactive” in each case.
Take `CC(=O)c1ccccc1[N+](=O)[O-]`: the call in experiment [1], in experiment [5], in [9], in experiment [15] and in experiment [16] was inactive. In addition, the Potency result in experiment [2], in [3], in [4], in experiment [6], in experiment [7] and in [8] was “inactive” in each case. Moreover, the Potency result in experiment [10], in [11], in [12], in experiment [13], in experiment [14] and in experiment [17] was “inactive” throughout.
`[K+]`: the call in experiment [1], in experiment [5], in experiment [9], in experiment [15] and in experiment [16] was inactive. The Potency entry in experiment [2], in [3], in experiment [4], in experiment [6], in [7] and in [8] was “inactive” in each case. The Potency entry in experiment [10], in [11], in experiment [12], in experiment [13], in experiment [14] and in experiment [17] was “inactive” throughout.
On to `Cc1ccc(C(=O)c2ccccc2)cc1`, for which the molecule was called inactive in experiment [1], in experiment [5], in experiment [19], in [9], in experiment [15] and in experiment [16]. The Potency in experiment [2] was 61.1 µM (active); in experiment [3], 54.5 µM (active); in experiment [4], 68.6 µM (active); in [13], 21.7 µM (active). Further, the Potency entry in experiment [18], in experiment [20], in experiment [6], in [7], in [8] and in experiment [10] was “inactive” each time. Moreover, the Potency result in experiment [11], in experiment [12], in experiment [14] and in [17] was “inactive” throughout.
With `CC(=O)Oc1cccc(C)c1`, the call in experiment [1], in experiment [5], in experiment [9], in experiment [15] and in experiment [16] was inactive. Moreover, the Potency result in experiment [2], in [3], in experiment [4], in [6], in experiment [7] and in [8] was “inactive” throughout. Moreover, the Potency result in experiment [10], in [11], in [12], in experiment [13], in experiment [14] and in [17] was “inactive” each time.
As to `O=C(O)CCSCCC(=O)O`, the call in experiment [1], in experiment [5], in [19], in experiment [9], in [15] and in experiment [16] was inactive. The Potency result in experiment [2], in [3], in experiment [4], in experiment [20], in experiment [6] and in [8] was “inactive” throughout. For the same molecule, the Potency entry in experiment [11], in experiment [12], in experiment [13], in experiment [14] and in experiment [17] was “inactive” each time.
`CCC1C(=O)OCC1Cc1cncn1C` (stereo unspecified): the molecule was called inactive in [1], in experiment [5], in [9], in experiment [15] and in experiment [16]. The Potency entry in experiment [2], in [3], in [4], in [6], in experiment [7] and in experiment [8] was “inactive” throughout. Further, the Potency entry in experiment [10], in [11], in experiment [12], in experiment [13], in [14] and in [17] was “inactive” throughout.
`CC[N+](CC)(CC)CCOc1cccc(OCC[N+](CC)(CC)CC)c1OCC[N+](CC)(CC)CC`: the call in [1], in [5], in experiment [9], in [15] and in experiment [16] was inactive. For the same molecule, the Potency result in experiment [2], in [3], in [4], in [18], in experiment [20] and in experiment [6] was “inactive” in each case. Besides, the Potency entry in [7], in experiment [8], in experiment [11] and in experiment [17] was “inactive” each time.

The record behind these values is PubChem BioAssay (Tox21).
